Experimental data reported in PubChem BioAssay (NCATS).
Records with an inconclusive call do not appear. Activity calls are given as the source filed them. Unless noted, the call rests on the fitted dose curve; in most records, active means well fitted curve in the direction sought with a large enough effect; inconclusive means small, poorly fitted or top-dose-only effect, or another doubt; inactive means no such curve, though single readings can be large; an effect the other way counts as inactive or inconclusive.

Legend:
[1] = Counterscreen qHTS for small molecule stabilizers of the endoplasmic reticulum resident proteome: GLuc-NoTag assay (AID 1508627); further: potency means the concentration at half of the fitted maximal effect;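 on activity change, negative = inhibition: SH-SY5Y cells given compound then 100 nM thapsigargin to empty ER calcium; 0% = thapsigargin alone and -100% = DMSO vehicle control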
How it was run: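 SH-SY5Y cells stably expressing constitutively secreted GLuc without SERCaMP tag, exposed to compound for 19 hr, then to 100 nM thapsigargin for 4 hr at 37C. Medium luciferase was read by coelenterazine luminescence without lysis.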

[2] = Cell Viability qHTS for small molecule stabilizers of the endoplasmic reticulum resident proteome (AID 1508629); conditions: cell viability counter-screen, 100 nM thapsigargin for final 4 h;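 further: potency means the concentration at half of the fitted maximal effect; compound exposure about 46 h in total before the viability read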
[3] = target: Glucocorticoid receptor (Homo sapiens) (UniProt P04150); assay: GR-GFP Redistribution (AID 450;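 active means compounds whose dose series gives a full or clear partial fitted curve of increased nuclear translocation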; further: potency means the concentration at half of the fitted maximal effect); conditions: U2OS GR-GFP nuclear translocation, laser cytometry, 2 h
[4] = target: Glucocorticoid receptor (Homo sapiens) (UniProt P04150); assay: GR-EFC Redistribution (AID 451; calls by dose curve; further: potency means the concentration at half of the fitted maximal effect); conditions: CHO-K1 GR-EFC translocation, beta-gal luminescence, 2 h
How it was run: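 CHO-K1 cells expressing nuclear EA and GR-ED fragments of b-gal; compounds titrated up to 46 uM final, 2 h at 37 C. GR nuclear translocation read as complemented b-gal luminescence after 1 h RT detection.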

[5] = target: Mitogen-activated protein kinase 10 (Mus musculus) (UniProt Q61831); assay: JNK3 AlphaScreen Assay (AID 530; active means well fitted curve in either direction with a large enough effect, not every such curve was filed as active;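 further: kinase came from lysate of stimulated human HepG2 cells; signal reports phosphorylation of biotinylated GST-cJun 1-79 at Ser73 with 10 µM ATP; on the % scale 0 is the no-effect control and ±100 the full control effect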)
How it was run: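 Pre-activated (IL-1β/TNFα) JNK3 in HepG2 lysates phosphorylates biotin-GST-cJun(1-79), 10 uM ATP; anti-phospho-cJun(Ser73) AlphaScreen read at room temperature, pH 7.6 Tris buffer. Compounds pre-incubated 15 min as titrations.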

[6] = qHTS Assay for Lipid Storage Modulators (AID 1519; calls by dose curve; on activity change, negative = inhibition: on the % scale 0 is the no-effect control and ±100 the full control effect); conditions: Drosophila S3 cells, BODIPY lipid droplet/cell ratio, laser cytometry, cells loaded with oleic acid
How it was run: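 Cells seeded at 5,000 per well were treated with compounds over a concentration series and loaded with oleic acid (400 uM, as added). Lipid droplet fluorescence (488 nm excitation, 500-530 nm channel) was read by laser-scanning cytometry and normalized to 20 uM Triacsin C.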

[7] = target: Ubiquitin carboxyl-terminal hydrolase 1 (Homo sapiens) (UniProt O94782); assay: Inhibitors of USP1/UAF1: Pilot qHTS (AID 504865);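 further: rhodamine fluorescence freed from ubiquitin-rhodamine substrate followed over time; top concentration of the series differs between compounds; on the % scale 0 is the no-effect control and ±100 the full control effect; nearly all actives have a fitted effect of over 35% in size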
How it was run: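 Enzyme-free wells gave the negative control, while test wells held 1nM USP1/UAF1 preincubated with compound for 15 min at room temperature. Ub-Rho at 150nM final started the reaction, and fluorescence at 480/540 nm was recorded kinetically.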

[8] = target: DNA dC->dU-editing enzyme APOBEC-3G (Homo sapiens) (UniProt Q9HC16); assay: qHTS for inhibitors of Vif-A3G interactions: Validation (AID 588379); further: 0% is about no effect
How it was run: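 HeLa cells stably expressing Vif and A3G-eYFP, 700 cells/well, incubated overnight at 37 deg C, then exposed to compound overnight at 37 deg C. Inhibition of Vif-mediated degradation read as increased yellow fluorescence (Ex 488/Em 500-530) by laser-scanning cytometry.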

[9] = Confirmatory qHTS for small molecule stabilizers of the endoplasmic reticulum resident proteome: Secreted ER Calcium Modulated Protein (SERCaMP) assay (AID 1508628); further: on the % scale 0 is the no-effect control and ±100 the full control effect; nearly all actives have a fitted effect of over 40% in size
How it was run: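 SH-SY5Y cells stably expressing GLuc-SERCaMP, treated 16 h with compound (primary 1.53, 7.67, 38.3 uM; confirmation 11 concentrations, up to 76.6 uM), then 100 nM thapsigargin for 4 h. Secreted Gaussia luciferase in medium read by coelenterazine luminescence.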

[10] = Primary qHTS for small molecule stabilizers of the endoplasmic reticulum resident proteome: Secreted ER Calcium Modulated Protein (SERCaMP) assay (AID 1508630); further: on the % scale 0 is the no-effect control and ±100 the full control effect
How it was run: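 GLuc-SERCaMP-expressing SH-SY5Y cells, pretreated 16 h with compound, are challenged with thapsigargin to empty ER calcium stores; after 4 h, coelenterazine is added directly to the medium and luminescence is imaged.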

Sequence of Glucocorticoid receptor (Homo sapiens) (P04150 whole entry, looked up, the tested form may be a part): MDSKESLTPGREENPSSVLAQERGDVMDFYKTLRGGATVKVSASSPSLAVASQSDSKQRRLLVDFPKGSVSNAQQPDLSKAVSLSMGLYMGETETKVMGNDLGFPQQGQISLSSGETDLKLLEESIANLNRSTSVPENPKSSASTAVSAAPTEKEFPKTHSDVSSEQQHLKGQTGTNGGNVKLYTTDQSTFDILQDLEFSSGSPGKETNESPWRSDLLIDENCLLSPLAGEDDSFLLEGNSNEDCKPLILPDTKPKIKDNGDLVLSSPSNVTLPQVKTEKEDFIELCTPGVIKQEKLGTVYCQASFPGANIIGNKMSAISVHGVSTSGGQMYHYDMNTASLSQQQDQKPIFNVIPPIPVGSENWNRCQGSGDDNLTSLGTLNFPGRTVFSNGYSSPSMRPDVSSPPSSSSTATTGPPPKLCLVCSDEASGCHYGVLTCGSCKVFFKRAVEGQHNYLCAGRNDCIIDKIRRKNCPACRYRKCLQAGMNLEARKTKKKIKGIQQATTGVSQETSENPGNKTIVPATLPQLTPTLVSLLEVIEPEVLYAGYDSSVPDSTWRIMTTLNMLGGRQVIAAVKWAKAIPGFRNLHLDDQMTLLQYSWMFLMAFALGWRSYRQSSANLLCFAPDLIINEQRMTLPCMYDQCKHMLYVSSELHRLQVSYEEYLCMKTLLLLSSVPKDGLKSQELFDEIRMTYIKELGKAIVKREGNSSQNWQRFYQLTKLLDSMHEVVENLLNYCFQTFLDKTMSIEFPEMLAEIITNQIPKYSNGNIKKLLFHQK
Sequence of Ubiquitin carboxyl-terminal hydrolase 1 (Homo sapiens) (O94782 whole entry, looked up): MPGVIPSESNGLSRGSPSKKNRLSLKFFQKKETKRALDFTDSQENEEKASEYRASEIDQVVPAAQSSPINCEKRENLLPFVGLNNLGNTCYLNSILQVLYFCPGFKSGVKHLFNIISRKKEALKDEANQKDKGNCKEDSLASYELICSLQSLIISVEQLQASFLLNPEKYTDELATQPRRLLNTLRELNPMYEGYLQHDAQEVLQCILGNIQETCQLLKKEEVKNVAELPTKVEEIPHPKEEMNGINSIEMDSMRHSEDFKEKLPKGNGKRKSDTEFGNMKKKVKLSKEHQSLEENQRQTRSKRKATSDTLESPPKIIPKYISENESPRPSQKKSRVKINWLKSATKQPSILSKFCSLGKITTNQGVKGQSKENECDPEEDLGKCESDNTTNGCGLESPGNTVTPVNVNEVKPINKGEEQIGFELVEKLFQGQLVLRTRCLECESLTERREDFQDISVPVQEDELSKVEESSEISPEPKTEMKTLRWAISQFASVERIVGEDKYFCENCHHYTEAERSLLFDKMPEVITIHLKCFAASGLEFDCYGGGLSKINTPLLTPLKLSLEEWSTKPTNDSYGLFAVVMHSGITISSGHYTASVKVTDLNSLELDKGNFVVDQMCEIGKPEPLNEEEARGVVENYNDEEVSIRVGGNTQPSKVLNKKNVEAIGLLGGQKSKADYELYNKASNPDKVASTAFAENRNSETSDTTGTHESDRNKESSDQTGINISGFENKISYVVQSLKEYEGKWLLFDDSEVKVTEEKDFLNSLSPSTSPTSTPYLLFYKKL
Sequence of DNA dC->dU-editing enzyme APOBEC-3G (Homo sapiens) (Q9HC16 whole entry, looked up): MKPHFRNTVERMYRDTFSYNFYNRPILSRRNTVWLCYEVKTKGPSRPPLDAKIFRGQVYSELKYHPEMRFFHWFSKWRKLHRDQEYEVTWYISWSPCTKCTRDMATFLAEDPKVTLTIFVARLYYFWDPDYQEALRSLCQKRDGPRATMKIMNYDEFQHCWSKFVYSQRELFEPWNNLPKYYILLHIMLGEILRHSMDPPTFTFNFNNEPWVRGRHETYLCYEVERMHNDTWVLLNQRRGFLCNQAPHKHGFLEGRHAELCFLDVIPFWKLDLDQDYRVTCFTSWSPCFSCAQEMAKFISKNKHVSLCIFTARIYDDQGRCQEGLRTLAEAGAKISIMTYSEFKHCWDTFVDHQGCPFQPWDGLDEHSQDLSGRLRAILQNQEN

Fc1ccc(C(OCCN2CCN(C/C=C/c3ccccc3)CC2)c2ccc(F)cc2)cc1
active: Potency [1] 44.7 µM | Potency [2] 20 µM

O[C@@H]1[C@H](O)[C@H]2[C@@H](O)CCN2C[C@@H]1O
6.33%: max response ([6]; measured here: lipid channel max response)
7.43%: max response ([6]; measured here: cell count channel max response)
inactive: Potency [3] > 46 µM | Potency [4] > 46 µM | outcome [5] | activity change, negative = inhibition ([6]; at 57.5 µM (top of the series)) -2.53% | Potency [7] | Potency [8] | Potency [1] | Potency [9] | Potency [10]
